Screening data as filed in PubChem.
Compounds with a hit are over-represented: about 21% of the library has one in this group of screens.
Shiga toxin inh = blocks Shiga toxin action in Vero cells | 9.2% of 290,000 active | AID 2315 | Vero cells, Shiga toxin protein synthesis inhibition reporter | inhibition, % at 38.7 µM; in the data active = inhibition mostly above about 28%, no sharp cut-off; inactive = mostly below about 43%
HCMV inh = inhibitors of human cytomegalovirus | activity change, negative = inhibition, % at 57.5 µM | AID 1259415 | 4.5% of 410,000 active | HFF cells, HCMV-luciferase reporter, 72 h; hits give low values; in the data active = activity change below about -60%; inconclusive = no clear call, values can overlap the other calls; inactive = above about -39%
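Luciferase read-out from HCMV-luciferase-infected HFFs (MOI 1 PFU/cell) 72 h post infection at 37C; compounds added after 16 h cell attachment; activity normalized between buffer-only basal and Salinomycin (10uM) inhibitor controls.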
Pf growth 96h = P. falciparum growth inhibition at 96 hour, primary screen for plastid delayed-death inhibitors; P. falciparum luciferase reporter growth, 96 h; Potency, µM (top dose mostly 28.7 µM), most hits filed as inhibitors; 6.9% of 320,000 active; AID 504834
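Plates of compound plus infected erythrocytes (2% hematocrit, 0.05% parasitemia final) incubate 96 hours, 37 C, 5% CO2. Detection reagent added; reduced luminescence from the parasites' luciferase reporter flags inhibition.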
Cycloheximide cs = affects cycloheximide protein synthesis inhibition readout, counter-screen; cell reporter, cycloheximide protein synthesis inhibition counterscreen; max response, %; 12% of 300,000 active; AID 2314; in the data active = max response mostly above about 13%, no sharp cut-off; inactive = mostly below about 14%; also: read at 38.3 µM for the half of the compounds with a filed dose
Pf growth 48h = inhibits P. falciparum growth in the first generation, 48 h. P. falciparum luciferase growth in erythrocytes, 48 h. Potency, µM (doses to about 28.7 µM), usual class: inhibitors. 5.9% of 310,000 active
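Luciferase-expressing parasites in RBCs, 2% Hct / 0.1% parasitemia final; RPMI 1640 + 0.5% Albumax; 37 C, 5% CO2, one generation; luminescence read-out, lower signal = inhibition.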
HCV inh = HCV inhibition | Huh7.5.1 HCVcc-Cre infection, luciferase reporter, 44 h | Potency, µM (doses to about 41.8 µM), most hits filed as inhibitors | 3.4% of 340,000 active | AID 651820
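Cells (1,000/well) were plated 4 h before compound, then infected with HCVcc-Cre virus (~0.5 moi). After 44 h further culture, infection was read as luciferase luminescence following a 15 min substrate incubation at room temperature.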
Hits are given with their value; - = inactive; ? = inconclusive; . = no result shown; + = active, no number; [ ] = dose if it differs, or a comment. Unless noted, calls follow the shape of the dose curve; as a rule, active = well fitted inhibition curve with a large enough effect; inconclusive = small, poorly fitted or top-dose-only effect, or another doubt; inactive = no such curve, though single readings can be large or run the other way.

SMILES | Shiga toxin inh | HCMV inh | Pf growth 96h | Cycloheximide cs | Pf growth 48h | HCV inh
COc1ccc(CCNC(=O)CCCn2c(=O)c3ccccc3n(CC(=O)Nc3cccc(C)c3)c2=O)cc1OC | . | - | . | . | . | .
Cc1ccc(SSc2cc(C)ccc2N)c(N)c1 | . | -80.8 | - | . | - | ?
COc1cc2cncc(Cc3ccc(Cl)cc3)c2cc1OC | . | . | ? | . | 8.28µM | ?
COc1cc(OC)cc(-c2nnc(SCC(=O)N(Cc3ccccc3)C(C)(C)C)o2)c1 | - | -71 | - | - | ? | -
CC(=O)Nc1cccc(C(=O)N/N=C/c2ccc(F)cc2)c1 | 83.0 | - | ? | 33.9 | - | -
Cc1cc(C)c(NC(=O)Cn2nnc(C(=O)NCCc3ccccc3)c2N)c(C)c1 | - | . | - | - | - | -
O=C(COC(=O)c1ccc(O)cc1O)Nc1cc(-c2ccccc2)nn1-c1ccccc1 | . | ? | 4.7µM | . | 12µM | -
CC(C)c1ncc(S(=O)(=O)c2ccc(C(F)(F)F)cn2)c(N)n1 | - | - | - | - | - | -
O=C(COC(=O)c1cccnc1Cl)Nc1ccc2c(c1)OCCO2 | 115 | - | - | 49 | - | -
Cn1cc(CN2CCC(O)CC2)c(-c2ccc(Oc3ccccc3)cc2)n1 | - | - | 9.3µM | - | - | -
CCOC(=O)c1c(NC(=O)COC(=O)c2ccc(C)s2)sc2c1CC(C)(C)NC2(C)C | . | - | - | . | - | ?
CN(C)S(=O)(=O)c1cccc(NC(=O)c2cc(=O)[nH]c(=O)[nH]2)c1 | - | - | - | - | - | -
CCc1noc(C)c1C(=O)NNC(=O)COc1cc(C)ccc1C | . | - | - | . | - | -
O=C(CN1CCN(c2ccccn2)CC1)Nc1ccc2ccccc2c1 | 60 | - | - | 45 | - | -
Cc1ccc(NC(=O)C2CCCO2)c(Br)c1 (centres undefined) | . | - | . | . | . | -
Cc1ccc(NC(=O)NCC2CC2(Cl)Cl)cc1 (centres undefined) | 125.3 | - | - | 30.5 | - | -
COc1ccc(Cl)cc1C(=O)NCCN1CCOCC1 | - | - | ? | - | - | -
Cc1ccc(OCCNC(=O)c2cc(C3CC3)nc3c2cnn3C(C)C)cc1 | . | - | ? | . | ? | 12.6µM
COc1ccc(-c2csc(Nc3ccccn3)n2)cc1OC | 66.7 | - | ? | 36.5 | - | 8.91µM
O=C(OCc1ccccc1)N1CCC2CC1c1ccc(Cl)cc12 (centres undefined) | . | - | . | . | . | .
COc1cc(-c2nnc(SCC(=O)N(Cc3ccccc3)C(C)(C)C)o2)cc(OC)c1OC | - | - | 3.7µM | - | 10µM | ?
Cc1ccc(C)c(OC(=O)CSc2nnc(-c3ccc4c(c3)OCO4)o2)c1 | . | - | . | . | . | .
CC1CC(NC(=O)CC#N)CC(C)(C)C1 (centres undefined) | - | - | - | - | - | -
CCn1c(C)nc2cc(C(=O)N/N=C/c3ccccc3)ccc21 | 94 | - | - | 34 | - | -
COC(=O)c1cnn(-c2ccc(C(=O)Nc3ccc(C(C)=O)cc3)cc2)c1N | . | - | ? | . | 5.22µM | .
SMILES | Shiga toxin inh | HCMV inh | Pf growth 96h | Cycloheximide cs | Pf growth 48h | HCV inh
CC(=O)Oc1ccc(C(=C2CCCCC2)c2ccc(OC(C)=O)cc2)cc1 | - | . | - | - | - | .
COc1ccc(OCc2ccc(-c3nc(C#N)c(NCc4cccnc4)o3)o2)cc1 | . | - | . | . | . | .
NC(=O)C1CCN(c2nc(C3CC3)nc3c2nnn3Cc2ccccc2Cl)CC1 | - | - | -[5.75 µM] | - | ? | -
O=C1C(=O)N(CCCN2CCOCC2)C(c2cccs2)/C1=C(/O)c1ccc2c(c1)OCO2 (centres undefined) | - | - | ? | 29 | - | -
Cc1c(Cl)cccc1NC(=O)c1ccc2c(c1)CCN2S(=O)(=O)c1ccccc1 | . | - | . | . | . | .
COc1ccccc1NC(=O)Cn1cc(C(=O)c2ccncc2)c(=O)c2cc(C)ccc21 | . | - | . | . | . | .
COc1ccc(-c2cc(C(=O)N3CCN(c4ccccc4O)CC3)c3ccccc3n2)cc1 | . | - | - | . | ? | ?
COc1ccc(C(C)=O)cc1COC(=O)c1ccc2c(c1)OCO2 | - | - | ? | - | - | -
O=C(O)c1cc(-c2ccc3c(c2)OCO3)nc2ccccc12 | - | - | 8.28µM | - | . | -
CCN1CCN(c2oc(COc3ccc(-c4ccccc4)cc3)nc2C#N)CC1 | - | - | ? | 20 | ? | ?
Cc1ccc(NC(=S)NCCc2ccc(F)cc2)c(C)c1 | - | ? | - | - | - | -
Cc1cccc(C(=O)N[C@H](C(=O)Nc2nc3ccccc3[nH]2)C(C)C)c1 | - | -81 | ? | - | ? | -
COc1ccc(Cl)cc1NC(=O)CN1C(=O)CSc2ccc(S(=O)(=O)N3CCCC3)cc21 | . | - | . | . | . | .
O=C(Nc1cccnc1)c1c(F)cccc1F | - | -104 | . | - | - | -
CC1CCc2nn(CC(=O)Nc3ccc(F)cc3F)cc2C1 (centres undefined) | - | - | 2.9µM | - | - | -
O=C(COC(=O)COc1ccccc1)Nc1cccc([N+](=O)[O-])c1 | - | - | - | - | - | -
N#CC(c1ccccc1)N(CCCCl)C(=O)c1ccc(Br)cc1 (centres undefined) | - | ? | ? | - | - | ?
O=C1c2ccccc2C(=O)c2cc(NC(=O)C3CC3)ccc21 | 33 | - | ? | 20 | - | -
O=S(=O)(c1ccccc1OC(F)(F)F)N1CCN(c2ccnc3cc(Cl)ccc23)CC1 | - | - | 2.3µM | - | 9.3µM | ?
COc1ccc(/C=C2/CCCC(C(=O)C(F)(F)F)=C2O)cc1OC | - | - | - | - | - | ?
C=CCCC1CN(Cc2ccc(OC)cc2)S(=O)(=O)c2c(F)cccc2O1 (centres undefined) | . | - | . | . | . | .
OC1OC[C@@H](O)[C@@H](O)[C@@H]1O (some centres undefined) | - | . | . | - | . | .
CC(=NNC(=O)c1cccs1)c1ccc2c(c1)OCCO2 | . | - | . | . | . | ?
C/C(=N\NC(=O)c1ccc2c(c1)OCO2)c1ccc(C(=O)O)s1 | 54 | - | ? | 31 | - | -
Cc1csc2nc(O)c(C(=O)NC3CCCCC3)c(=O)n12 | . | - | 5.9µM | . | 12µM | -
SMILES | Shiga toxin inh | HCMV inh | Pf growth 96h | Cycloheximide cs | Pf growth 48h | HCV inh
O=C(NC(N1CCOCC1)C(Cl)(Cl)Cl)c1ccc(F)cc1 (centres undefined) | - | - | - | - | - | -
O=C(c1cc(-c2ccccc2)nc2ccccc12)N1CCOCC1 | - | - | ? | - | - | -
CCOc1ncccc1C(=O)OCC(=O)NCc1cccs1 | . | - | . | . | . | -
Cc1cc(NS(=O)(=O)c2ccc(NC(=O)c3ccc([N+](=O)[O-])s3)cc2)nc(C)n1 | . | -96.7 | . | . | . | ?
Cc1ccc(CN2CCN(C3CCN(C(=O)Nc4ccc(C)cc4Cl)CC3)C(=O)C2=O)cc1 | . | - | . | . | . | .
Cc1ccc(NC(=O)c2ccc(-n3cccn3)c([N+](=O)[O-])c2)cc1 | - | - | ? | 20.6 | - | ?
O=C(c1cnn(C(=O)c2cccc(S(=O)(=O)N3CCOCC3)c2)c1)c1ccccc1O | - | - | - | - | - | -
COc1cc(OC)cc(C(=O)NCCN2C(=O)S/C(=C\c3cccs3)C2=O)c1 | - | - | - | - | - | 8.91µM
